The nature of assay [1]: qHTS assay to identify small molecule agonists of H2AX (AID 1224845; active means well fitted activation curve with a large enough effect in the signal ratio in the repeat runs, not every such curve was filed as active; the % refers to the signal ratio; further: potency means the concentration at half of the fitted maximal effect). A digest of the protocol: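 Wild-type CHO-K1 cells plated overnight, then exposed 3 hr at 37C to compounds at 15 concentrations (0.76% DMSO). Lysed, then HTRF anti-pH2AX(S139)-cryptate/anti-H2AX-d2 detection after 24 hr at room temperature; emissions 665 and 620 nm.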
A general note: In qHTS, concentration-response curves come from the screen itself.

Assay [2] is described as follows: qHTS assay to identify small molecule agonists of the hypoxia (HIF-1) signaling pathway (AID 1224846; active means well fitted activation curve with a large enough effect in the signal ratio in the repeat runs, not every such curve was filed as active; the % refers to the signal ratio). An outline of the steps:
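Agonist mode reporter screen. ME-180 cells stably expressing bla under HRE control received test compounds in DMSO for 17 hrs (37C, 5% CO2), and beta-lactamase activity was then detected with the CCF4-AM FRET substrate.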

Assay [3] in a line: qHTS assay to identify small molecule agonists of H2AX - cell viability counter screen (AID 1224847; calls by dose curve; further: nearly all actives have a fitted effect of over 30% in size; further: potency means the concentration at half of the fitted maximal effect; on activity change, negative = cytotoxicity: top concentration of the series differs between compounds). A digest of the protocol: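 CHO-K1 cells plated overnight at 37C, then exposed 3 h at 37C to compounds at 15 concentrations (0.76% DMSO final). Viability by CellTiter-Glo luminescence after 30 min at room temperature.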
The nature of assay [4]: qHTS RealTime-Glo MT Cell Viability Assay in HepG2 cells - 24 hour (AID 1224867). Further: nearly all actives have a fitted effect of over 50% in size. Further: potency means the concentration at half of the fitted maximal effect. An outline of the steps: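 Compound treatment began 5 h after plating HepG2 cells (600/well) with NanoLuc luciferase and prosubstrate. Plates stayed at 37 C for 40 h; luminescence was captured at six time points, 0 h through 40 h.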
Assay [5] in a line: qHTS RealTime-Glo MT Cell Viability Assay in HEK293 cells - 32 hour (AID 1224868). Further: nearly all actives have a fitted effect of over 50% in size. Further: potency means the concentration at half of the fitted maximal effect. On activity change, negative = cytotoxic: top concentration of the series differs between compounds. A digest of the protocol:
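Quantitative high-throughput screen of the Tox21 10K library in HEK293: cells and RealTime-Glo reagents plated together, compound added at 5 h, luminescence monitored through 40 h at 37 C.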

The nature of assay [6]: A CellTox Green Cytotoxicity Assay to monitor cytotoxicity in HEK293 cells - 0 hour (AID 1224869). Further: nearly all actives have a fitted effect of over 50% in size. A digest of the protocol:
(§1)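 Dead-cell fluorescence measured kinetically: asymmetric cyanine dye, HEK293, 600 cells/well, 5 h settle, 23 nL cpd/DMSO, 37 C, reads 0–40 h every 8 h.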

Assay [7] is described as follows: qHTS RealTime-Glo MT Cell Viability Assay in HepG2 cells - 40 hour (AID 1224870). Further: nearly all actives have a fitted effect of over 50% in size. Further: potency means the concentration at half of the fitted maximal effect. A digest of the protocol: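 HepG2 cells mixed with RealTime-Glo MT reagents (NanoLuc plus cell-permeant prosubstrate) were seeded at 600 cells/well, incubated 5 h at 37 C/5% CO2, then pinned with compounds in DMSO; nonlytic luminescence tracked viability during 40 h treatment.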
A short description of assay [8]: A CellTox Green Cytotoxicity Assay to monitor cytotoxicity in HEK293 cells - 40 hour (AID 1224871). Further: nearly all actives have a fitted effect of over 45% in size. Further: potency means the concentration at half of the fitted maximal effect. A digest of the protocol:
as §1

Assay [9] is described as follows: qHTS assay to identify small molecule antagonists of the estrogen related receptor (ERR) signaling pathway from Tox21 library (AID 1224848). Further: nearly all actives have a fitted effect of over 50% in size. Further: potency means the concentration at half of the fitted maximal effect. An outline of the steps:
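First, 2,000 ERR cells per well were plated and held 6 h at 37 C/5% CO2. Next, compounds in DMSO were pinned in and left 18 h at 37 C. Finally, ONE-Glo was added and luminescence read after 30 min at room temperature.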

The nature of assay [10]: qHTS assay to identify small molecule agonists of the estrogen related receptor (ERR) signaling pathway from Tox21 library (AID 1224849; calls by dose curve; further: nearly all actives have a fitted effect of over 15% in size). As to conditions: ERR reporter cell line, ONE-Glo luciferase, 18 h. A digest of the protocol:
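Quantitative HTS in agonist format: NTP ERR cell line, compounds transferred in DMSO after 6 h plating, 18 h incubation at 37 C, ONE-Glo luminescence endpoint.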

Where [11] appears, read: at 92.4 µM (top of the series) unless noted.

From PubChem BioAssay (Tox21) come the findings set out here.

Each structure is given as a SMILES string. “And” between values parts separate entries of the source, which are not always exact repeats. Equal values may be shown once. A number with no mark means an inactive call. Results filed as inconclusive are left out. The source made the active and inactive calls. Unless noted, the call rests on the fitted dose curve; in most records, active means well fitted curve in the direction sought with a large enough effect in the repeat runs; inconclusive means weak or mixed curves; inactive means no such curve, though single readings can be large; an effect the other way counts as inactive or inconclusive.
On the % scale 0 is the no-effect control and ±100 the full control effect.

With `CN(C)CCCOC1(Cc2ccccc2)CCCCCC1`, the Potency entry in assay [1], in assay [2], in assay [3], in [4], in assay [5] and in assay [6] was “inactive” throughout. Also, the Potency entry in assay [7] and in assay [8] was “inactive” in each case.

`CCCC/C=C/CCCCO`: the Potency entry in assay [1], in assay [2], in assay [3], in [4], in assay [5] and in [6] was “inactive” throughout. The Potency result in [7] and in assay [8] was “inactive” throughout.

As for `COc1ccc(C(=O)/C(Br)=C\C(=O)O)cc1`, the figures for the Potency in assay [1], in assay [5] and in [8] were 31.8 µM (active), 38.9 µM (active) and 24.5 µM (active), respectively. The Potency result in assay [2], in [9] and in assay [6] was “inactive” throughout.

`CCCCCCCCS(=O)C(C)Cc1ccc2c(c1)OCO2` (configuration not stated): the Potency result in assay [1], in [2], in [4], in assay [6], in assay [7] and in assay [8] was “inactive” throughout.

Regarding `CC(C)(C)C(=O)OCOC(=O)C1N2C(=O)CC2S(=O)(=O)C1(C)C` (configuration not stated), the Potency entry in assay [1], in assay [2], in assay [3], in assay [4], in assay [5] and in assay [7] was “inactive” in each case.

As for `CNCc1cc(F)ccc1Oc1ccc(Cl)c(Cl)c1`, the Potency entry in assay [1] was “inactive”. For the same compound, the Potency is 45 µM (active) in assay [3], 48.6 µM (active) in [9], 49 µM (active) in assay [4] and 43.6 µM (active) in assay [5]. In [10] (setting [11]), the activity change, positive = activation was -40.3%.

As for `CC1=NC(C)OC1C` (configuration not stated), the Potency result in [1], in [2], in assay [3], in [4], in [6] and in assay [7] was “inactive” throughout. Moreover, in assay [8], the Potency entry is “inactive”.

On to `CC(C)(C)c1ccc(C(=O)O)cc1`, for which the Potency entry in [1], in assay [2], in assay [3], in [4], in assay [5] and in assay [7] was “inactive” each time. Further, the Potency entry in [8] is “inactive”.

As for `Cc1cccc(S(=O)(=O)O)c1C`, the Potency result in assay [1], in assay [2], in assay [4], in assay [5], in assay [6] and in assay [7] was “inactive” throughout. The Potency entry in assay [8] was “inactive”.

Take `NC(=O)CC[C@@H]1NC(=O)[C@H](Cc2ccccc2)NC(=O)[C@H](Cc2ccc(O)cc2)NC(=O)CCSSC[C@@H](C(=O)N2CCC[C@H]2C(=O)N[C@@H](CCCN=C(N)N)C(=O)NCC(N)=O)NC(=O)[C@H](CC(N)=O)NC1=O`: the Potency entry in assay [1], in assay [2], in assay [3], in assay [4], in assay [5] and in assay [7] was “inactive” each time. Besides, the Potency entry in [8] is “inactive”.

On to `c1ccc(CSCc2ccccc2)cc1`, for which the Potency result in [1], in assay [2], in assay [3], in assay [4], in assay [5] and in [6] was “inactive” in each case. The Potency entry in [7] and in assay [8] was “inactive” in each case.

With `CCN(C(=O)N(CC)c1ccccc1)c1ccccc1`, the Potency entry in [1], in assay [2], in assay [4], in assay [6] and in [7] was “inactive” each time. For the same compound, the activity change, positive = activation in assay [10] (setting [11]) is -25.8%.

As for `Cc1c(C)c2c(c(C)c1O)CCC(C)(COc1ccc(CC3SC(=O)NC3=O)cc1)O2` (configuration not stated), the Potency entry in assay [1], in assay [2], in assay [3], in assay [4], in assay [6] and in [7] was “inactive” each time. The Potency entry in assay [8] was “inactive”. Further, in [5], the Potency was 38.9 µM (active).

On to `COC(=O)c1cc(Cl)ccc1OC`, for which the Potency result in assay [1], in assay [2], in [3], in assay [4], in assay [5] and in assay [6] was “inactive” in each case. Further, the Potency entry in assay [7] and in assay [8] was “inactive” each time.

For the compound `CCC1OCC(COc2ccc(Oc3ccccc3)cc2)O1` (configuration not stated), the Potency entry in assay [1], in assay [2], in assay [9], in [4], in assay [7] and in assay [8] was “inactive” each time. Moreover, in assay [10] (setting [11]), the activity change, positive = activation was -1.58% (active).

As to `CC(C)(C)CC(C)(C)c1ccc(OCCOCC[N+](C)(C)Cc2ccccc2)cc1`, the Potency result in assay [1] and in assay [6] was “inactive” throughout. Also, the Potency in [3] was 101 µM (active) and 49.2 µM (active); in assay [9], 6.85 µM (active) and 5.96 µM (active); in [4], 48.9 µM (active) and 9.52 µM (active); in assay [5], 12.3 µM (active) and 9.52 µM (active); in assay [7] it was 24.5 µM (active) and 9.52 µM (active). Moreover, the activity change, positive = activation in assay [10] (at 42.5 µM (top of the series)) was -58.4%; in assay [10] (at 92.4 µM (top of the series)), -70.8%.

Consider `ON=C1CCCC1`, for which the results for the Potency in assay [1], in assay [9] and in [5] were 104 µM (active), 39.9 µM (active) and 25.4 µM (active), respectively. Also, the Potency result in [2], in [4], in assay [6], in assay [7] and in assay [8] was “inactive” throughout. Further, the activity change, positive = activation in assay [10] (setting [11]) is -71.1%.

Consider `CC(NN)c1ccccc1` (configuration not stated), for which the activation (H2AX phosphorylation) in [1] was -2.63% [at 31.6 µM]. In addition, the activation in assay [2] was -1.03% [at 15.8 µM]. In [3], the Potency result was “inactive”. Besides, the activity change, negative = cytotoxicity in assay [4] is 1.66% [at 15.8 µM]. For the same compound, the activity change, negative = cytotoxic in assay [5] is 1.03% [at 15.8 µM]; in assay [7], -0.13% [at 15.8 µM]. Further, the cytotoxicity in [6] was -1.54% [at 15.8 µM]. Further, in assay [8], the cytotoxicity increase is -15.6% [at 15.8 µM].

Turning to `C/C=C1/C(=O)C[C@H]2[C@@H]3CCC4=CC(=O)CC[C@]4(C)[C@H]3CC[C@]12C`, the Potency result in [1], in assay [2], in assay [3], in assay [6] and in [7] was “inactive” in each case. For the same compound, the Potency in assay [5] is 48.8 µM (active).

With `CC(=O)OCC(C)OC(C)=O` (configuration not stated), the Potency entry in [1], in assay [2], in assay [4], in [5], in assay [6] and in assay [7] was “inactive” throughout. Further, in [8], the Potency entry was “inactive”.

Consider `CCCCCCCCCCCCCCCS(=O)(=O)Oc1ccccc1`, for which the Potency result in assay [1], in [2], in assay [3], in assay [4], in assay [5] and in assay [6] was “inactive” each time. Besides, the Potency result in [7] and in [8] was “inactive” throughout.

Regarding `O=C(Oc1ccccc1)c1ccccc1C(=O)Oc1ccccc1`, the Potency entry in assay [1], in assay [2], in assay [4], in assay [5], in [6] and in assay [7] was “inactive” each time. In assay [8], the Potency entry was “inactive”.

In the case of `O=c1[nH]cnc2nc[nH]c12`, the Potency result in assay [1], in [2], in assay [9], in assay [4], in [5] and in assay [7] was “inactive” in each case. Besides, the Potency result in assay [8] was “inactive”. Also, in [10] (setting [11]), the activity change, positive = activation is 9.65% [at 42.5 µM].

On to `NC(=NCCCCCCN=C(N)/N=C(\N)Nc1ccc(Cl)cc1)/N=C(\N)Nc1ccc(Cl)cc1`, for which the Potency result in [1], in assay [2] and in [6] was “inactive” each time. Moreover, the Potency in assay [5] was 8.67 µM (active) [middle of 5 runs]; in assay [8], 15.8 µM (active) [middle of 4 runs].
